A selection: hits, their analogues and other compounds. The true share with any hit is near 3%.
LGR2 antag – inhibitors of bursicon-induced LGR2 CRE-luciferase signal, primary screen, cell-based, HEK293, CRE-luciferase reporter, bursicon stimulation; Drosophila bursicon receptor LGR2 (rickets); bursicon-stimulated, 4 h; inhibition, % at 9.99 µM; 380,000 compounds, 0.35% hits;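 active = drop in luminescence signal, shown as inhibition above about 50% in the replicate tests, limit read from the data, passing the limit was not always enough; inconclusive = probably only some replicates passing the limit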;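 note: agonist challenge used bursicon conditioned medium at about half maximal strength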
TRPM1 prom inh – inhibitors of MITF-dependent TRPM1 promoter reporter, primary screen, cell-based, SK-MEL-5, single point, luciferase; SK-MEL-5 TRPM1 promoter luciferase, 24 h; inhibition, % at 12.5 µM; 330,000 compounds, 0.83% hits;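 active = mean inhibition across replicates of 60% or more, whatever share of single replicates reaches that level; inconclusive = some that reach 60%, reason not given; inactive = mean inhibition across replicates below 60%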
MITF act – activators of MITF-driven TRPM1 promoter reporter, primary screen, cell-based, SK-MEL-5, luciferase, single point. SK-MEL-5 TRPM1-promoter luciferase, 24 h; % of positive control, neutral wells = 0. activation, % at 12.5 µM. 300,000 compounds, 0.75% hits;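 active = mean activation of at least 80% with every replicate also reaching 80%; inconclusive = mean reaches 80% but some replicate falls short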;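 note: 0% = neutral control wells and 100% = parthenolide positive control wells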
TROY signal inh – inhibitors of TROY-driven NF-kB signaling, primary screen, Q293 LMP1-TROYcd cells, NF-kB luciferase, uHTS; Q293 LMP1-TROYcd NF-kB luciferase reporter, 4 h; inhibition, % at 10 µM; 360,000 compounds, 0.98% hits;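 active = compounds whose plate-normalised and pattern-corrected inhibition of the luciferase reporter signal at the single screening dose is 50% or more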
TWEAK Fn14 block – inhibitors of TWEAK-Fn14 signaling, primary screen, luciferase reporter cells, uHTS; AID 1159606, 2016; inhibition, % at 10 µM; 360,000 compounds, 2% hits; TWEAK-stimulated Fn14 reporter cells, luciferase luminescence, 8 h; in the data active = inhibition above about 50%
LMP1 NFkB inh – EBV LMP1-driven NF-kappaB luciferase reporter inhibitors, primary screen, cell-based, luminescence, single point | LMP1-induced NF-kappaB luciferase reporter cells | 350,000 compounds, 0.69% hits | inhibition, % at 12.5 µM | AID 504558, 2011; in the data active = inhibition above about 41%; inconclusive = no clear call, values can overlap the other calls;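 note: 0% = neutral control wells and 100% = reference inhibitor control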
* marks the source's active call; other numbers are inactive results; ? = inconclusive; . = no result given.

SMILES | LGR2 antag | TRPM1 prom inh | MITF act | TROY signal inh | TWEAK Fn14 block | LMP1 NFkB inh
CCOCCCNC1=C(Cl)C(=O)c2ccccc2C1=O | -37 | 30 | . | -29 | -1 | -6
COCCCNC(=O)CSc1nc2cc3c(cc2c(=O)n1CCCC(=O)NCc1ccc(OC)cc1)OCO3 | 7 | 4 | -1 | -14 | -1 | 5
O=C(NC(=S)Nc1nc2ccccc2s1)c1ccco1 | -56 | 0 | 0 | 11 | 29 | -21
Cc1cc(C(=O)COC(=O)C2COc3ccccc3O2)c(C)n1CC1CCCO1 (stereo unspecified) | . | 7 | -5 | -14 | 15 | -8
COc1cc(CNc2ccc3[nH]c(=O)[nH]c3c2)ccc1OCc1ccccc1Cl | -3 | -63 | 65 | -17 | 53* | -5
COc1ccc(NC(=O)c2cccc(S(=O)(=O)Nc3ccc(Br)cc3)c2)cn1 | 25 | 7 | -6 | 45 | 64* | 6
COc1cc(-c2cc(NC(C)=O)c3ncc(-c4cc(OC)c(OC)c(OC)c4)n3c2)cc(OC)c1OC | . | . | . | 6 | 50* | .
O=C(N/N=C/c1ccc(O)cc1O)c1ccc(NC(=O)C2CCCCC2)cc1 | 13 | 67* | -65 | -6 | -59 | 2
COc1ccc(-c2cc(C(=O)N3CCN(c4ccccc4)CC3)no2)cc1 | -41 | -52 | 55 | 38 | 50* | -23
O=C(NC1CCC1)[C@@H]1[C@@H](CO)[C@@H]2Cn3c(cccc3=O)[C@@H]2N1CC1CCOCC1 | -14 | . | . | . | . | .
CCn1cc(C(=O)NCc2ccc3c(c2)OCO3)c(=O)c2cc(F)c(N3CCN(C(=O)c4ccco4)CC3)cc21 | . | 16 | -17 | 40 | 54* | 21
O=C(CCl)Nc1cc(-c2ccccc2)nn1-c1ccccc1 | . | 67* | . | -32 | 6 | -10
COc1cc(CSc2nnnn2-c2ccc(C)cc2)cc(OC)c1OC | . | 23 | -22 | 54* | 48 | 27
O=C(O/N=C1\CCCc2ccccc21)c1cccs1 | -108 | -8 | 11 | 80* | -23 | -3
CCC(=O)N1CC2(C1)CN(C(=O)Nc1ccccc1F)[C@H](CO)c1[nH]c3cc(OC)ccc3c12 | -19 | . | . | . | . | .
N=C(N)SCP(=O)(c1ccccc1)c1ccccc1 | -7 | 11 | . | 12 | 9 | 54*
C[C@@H]1CN([C@@H](C)CO)C(=O)Cc2cc(N(C)C)ccc2O[C@@H]1CN(C)S(=O)(=O)c1ccccc1 | 10 | . | . | . | . | .
Cc1c(C(=O)NCc2ccc(C(F)(F)F)cc2)sc(=O)n1Cc1ccc(S(=O)(=O)N(C)C)cc1 | 13 | . | . | 32 | 57* | .
CCN(Cc1ccc2c(c1)OCO2)C(=O)CSc1nc(C)nc2sc(C)c(C)c12 | 11 | -7 | 4 | 57* | 13 | -1
Cc1c(NC(=O)/C(=C/c2cccs2)NC(=O)c2ccccc2)c(=O)n(-c2ccccc2)n1C | 3 | -10 | 11 | 2 | 13 | -4
O=C1c2cccnc2C(=O)N1Cc1ccc(F)cc1S(=O)(=O)NCc1ccco1 | 3 | 3 | 1 | -17 | 28 | 72*
COCCCN=C1NN=C(c2cc(C)n(Cc3ccccc3Cl)c2C)CS1 | -11 | -16 | 15 | -3 | 3 | 16
CCOC(=O)[C@]12CCC=C1N(Cc1cccc3ccccc13)C(=O)[C@H](CC(=O)NCc1ccc(OC)c(OC)c1)C2 | 34 | . | . | 34 | 61* | .
Cc1[nH]n(-c2cccc(Cl)c2)c(=O)c1C=NCc1ccco1 | -64 | -103 | 105* | -17 | -14 | -53
Oc1ccccc1CNc1ccc(Br)cn1 | . | -50 | 50 | -40 | 90* | 1
SMILES | LGR2 antag | TRPM1 prom inh | MITF act | TROY signal inh | TWEAK Fn14 block | LMP1 NFkB inh
CCC1CCCCN1S(=O)(=O)c1ccc(NC(=O)c2nc(S(C)(=O)=O)ncc2Cl)cc1 (stereo unspecified) | 3 | 104* | -101 | 83* | 77* | 4
Cc1cccc(-c2ccc([C@@H]3[C@H](CO)N4C(=O)CN(C(=O)c5ccccc5)C[C@@H]34)cc2)c1 | 12 | . | . | . | . | .
COC(=O)c1ccccc1NC(=O)Nc1cc(C(C)(C)C)on1 | -9 | -41 | 39 | 44 | 24 | -11
CCn1c2ccccc2c2cc(/C=C(/C#N)C(N)=S)ccc21 | 31 | -1 | 3 | 12 | 1 | 85*
O=C(N[C@@H]1CC[C@@H](CCNS(=O)(=O)c2ccccc2)O[C@@H]1CO)c1cccnc1 | 12 | . | . | . | . | .
O=C(NCc1cccnc1)/C(=C\c1ccc(-c2ccc(Cl)c(Cl)c2)o1)S(=O)(=O)c1ccccc1 | 103* | 90* | -90 | 89* | 105* | 87*
CCC(=O)N1CCN(c2ccc(Cl)cc2NC(=O)c2cccc([N+](=O)[O-])c2)CC1 | -9 | 20 | -20 | 4 | -9 | -6
C[C@@H]1CCCCO[C@@H](CN(C)Cc2ccc(C(=O)O)cc2)[C@H](C)CN([C@@H](C)CO)C(=O)c2cc(NC(=O)c3ccncc3)ccc2O1 | -19 | . | . | . | . | .
COc1cccc(CN2[C@@H]3CNC[C@H]2C3c2ccc(-c3cccc(C#N)c3)cc2)c1 (stereo partly specified) | 20 | . | . | . | . | .
C[C@@H]1CCCCO[C@H](CN(C)C(=O)Nc2ccccc2)[C@H](C)CN([C@H](C)CO)C(=O)c2cc(NS(=O)(=O)c3cccs3)ccc2O1 | -46 | . | . | . | . | .
N/C(=N\OC(=O)c1ccccc1Cl)c1ccncc1 | -15 | -57 | 56 | -35 | 15 | -20
N#Cc1c(NC(=O)CSc2ncn[nH]2)sc2c1CCCC2 | . | 73* | -72 | 39 | 81* | 27
Cc1ccc(-c2nc(-c3ccccn3)no2)cc1Cl | . | 83* | -80 | 82* | 104* | 68*
CCC(C)(C)C1CCc2[nH]nc(C(=O)NCC3CC3)c2C1 (stereo unspecified) | 5 | -17 | 18 | -22 | -16 | 4
COc1ccccc1C(=O)NC(=S)Nc1ccc(N2CCOCC2)c(Cl)c1 | -2 | -12 | 15 | 52* | -9 | 6
O=c1c2ccccc2oc2c1oc1ccccc12 | -95 | -110 | 103* | -84 | -41 | -34

High-throughput results deposited in PubChem BioAssay by several laboratories.
